Data on eleven compounds can be found in PubChem BioAssay (NCATS).

Experiment [1] can be described thus: Primary qHTS for small molecule stabilizers of the endoplasmic reticulum resident proteome: Secreted ER Calcium Modulated Protein (SERCaMP) assay (AID 1508630). The essentials:
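GLuc-SERCaMP-expressing SH-SY5Y cells, pretreated 16 h with compound, are challenged with thapsigargin to empty ER calcium stores; after 4 h, coelenterazine is added directly to the medium and luminescence is imaged.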
In general terms: In qHTS, concentration-response curves come from the screen itself.

In experiment [2] the target is Cytochrome P450 2D6 (Homo sapiens) (UniProt P10635). Kind of experiment: Cytochrome P450 family 2 subfamily D member 6 (CYP2D6) small molecule antagonists: luciferase biochemical (cell-free) qHTS assay (AID 1645840; active means well fitted curve in the direction sought with a large enough effect in the repeat runs; an effect the other way counts as inactive or inconclusive; further: nearly all actives have a fitted effect of over 55% in size; further: potency means the concentration at half of the fitted maximal effect). An outline of the steps: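 P450-Glo luminescent screen: recombinant CYP2D6 enzyme–proluciferin substrate mix preincubated with compound 10 min at room temperature, then NADPH regeneration added for 1 h at room temperature. Detection reagent added for 20 min; luciferin light read as relative luminescence units.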
Sequence of Cytochrome P450 2D6 (Homo sapiens) (P10635 whole entry, looked up): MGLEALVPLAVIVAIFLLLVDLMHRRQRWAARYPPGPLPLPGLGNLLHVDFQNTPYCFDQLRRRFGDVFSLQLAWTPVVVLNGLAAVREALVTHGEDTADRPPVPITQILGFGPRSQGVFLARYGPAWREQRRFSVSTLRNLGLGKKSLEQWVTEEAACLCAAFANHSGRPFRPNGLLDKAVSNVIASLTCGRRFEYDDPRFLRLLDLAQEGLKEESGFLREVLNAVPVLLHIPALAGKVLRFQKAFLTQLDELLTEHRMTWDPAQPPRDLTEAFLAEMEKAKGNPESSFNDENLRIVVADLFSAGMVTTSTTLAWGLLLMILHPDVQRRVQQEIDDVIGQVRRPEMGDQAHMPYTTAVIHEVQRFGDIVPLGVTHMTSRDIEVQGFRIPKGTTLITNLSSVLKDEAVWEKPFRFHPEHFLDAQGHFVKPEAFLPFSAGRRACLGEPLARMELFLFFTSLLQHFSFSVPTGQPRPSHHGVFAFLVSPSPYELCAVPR

In experiment [3] the target is Cytochrome P450 2C9 (Homo sapiens) (UniProt P11712). Kind of experiment: Cytochrome P450 family 2 subfamily C member 9 (CYP2C9) small molecule antagonists: luciferase biochemical (cell-free) qHTS assay (AID 1645842; active means well fitted curve in the direction sought with a large enough effect in the repeat runs; an effect the other way counts as inactive or inconclusive; further: nearly all actives have a fitted effect of over 55% in size; further: potency means the concentration at half of the fitted maximal effect). The essentials: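 Luminescence, after 20 min with luciferin detection reagent, reflected CYP2C9 turnover during a 1 h NADPH-driven reaction at 37C. Enzyme-substrate mix contained 0.4% bovine serum albumin and was preincubated with compound 10 min at room temperature.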
Sequence of Cytochrome P450 2C9 (Homo sapiens) (P11712 whole entry, looked up): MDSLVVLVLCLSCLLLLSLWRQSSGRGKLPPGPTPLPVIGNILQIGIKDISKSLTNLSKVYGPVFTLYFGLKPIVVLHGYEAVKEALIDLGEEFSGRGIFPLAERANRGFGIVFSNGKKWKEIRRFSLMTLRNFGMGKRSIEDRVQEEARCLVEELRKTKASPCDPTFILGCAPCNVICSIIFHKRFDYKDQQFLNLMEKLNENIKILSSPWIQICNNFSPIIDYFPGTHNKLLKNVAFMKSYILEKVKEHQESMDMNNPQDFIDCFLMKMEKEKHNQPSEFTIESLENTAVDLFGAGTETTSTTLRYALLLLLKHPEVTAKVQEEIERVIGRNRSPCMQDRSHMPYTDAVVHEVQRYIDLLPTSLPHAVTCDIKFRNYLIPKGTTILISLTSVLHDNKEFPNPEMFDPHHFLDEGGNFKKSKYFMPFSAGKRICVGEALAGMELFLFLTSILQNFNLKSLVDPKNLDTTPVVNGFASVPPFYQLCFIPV

Experiment [4] is described as follows: Primary qHTS for inhibitors of nuclear receptor binding SET domain protein 2 (NSD2) in an isogenic RCH-ACV NSD2 p.E1099K mutant (9B) (AID 1645876). Further: nearly all actives have a fitted effect of over 70% in size. Further: potency means the concentration at half of the fitted maximal effect.
Experiment [5] can be described thus: Primary qHTS for inhibitors of nuclear receptor binding SET domain protein 2 (NSD2) in an RCH-ACV wild type WT cells (2C) (AID 1645877). Further: nearly all actives have a fitted effect of over 70% in size. Further: potency means the concentration at half of the fitted maximal effect.
Experiment [6] in a line: NCATS anti-infectives library activity on HEK293 viability as a counter-qHTS vs the C. elegans viability qHTS (AID 1745854).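 Further: HEK293 cells exposed to compounds for 24 hr before the viability read.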 The essentials:
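HEK293 cells (1,500/well) exposed 24 hr at 37C to 1:5 titrations, up to 41.7 uM final; counter-screen to a C. elegans viability qHTS. Viability by CellTiter-Glo luminescence after 10 min at room temperature; digitonin as control.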

Experiment [7] has as its target Rap guanine nucleotide exchange factor 3 (Homo sapiens) (UniProt O95398). The experiment can be described thus: Confirmatory qHTS for antagonist of cAMP-regulated guanine nucleotide exchange factor 3 (EPAC1) (AID 1645880). Further: nearly all actives have a fitted effect of over 55% in size. An outline of the steps:
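Nucleotide exchange uses 100 nM EPAC1, 250 nM RAP1B-BODIPY-GDP and 50 uM GDP, with compounds in a concentration-titration series. After 5 min at room temperature, fluorescence (480 nm ex/540 nm em) is read every 5 min for 30 min. Data are normalized to control ATA and DMSO.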

The target is the same in experiment [8]. Kind of experiment: Confirmatory qHTS for agonist of cAMP-regulated guanine nucleotide exchange factor 3 (EPAC1) (AID 1645881).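 Further: EPAC1 catalysed release of BODIPY-GDP from Rap1B seen as fluorescence loss; nearly all actives have a fitted effect of over 75% in size.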
Experiment [9] deals with Rap guanine nucleotide exchange factor 4 (Homo sapiens) (UniProt Q8WZA2). The experiment can be described thus: Confirmatory qHTS for agonist of cAMP-regulated guanine nucleotide exchange factor 4 (EPAC2) (AID 1645884).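 Further: nucleotide exchange releases bodipy-GDP from Rap1 and this lowers its fluorescence; nearly all actives have a fitted effect of over 65% in size.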
Sequence of Rap guanine nucleotide exchange factor 4 (Homo sapiens) (Q8WZA2 whole entry, looked up): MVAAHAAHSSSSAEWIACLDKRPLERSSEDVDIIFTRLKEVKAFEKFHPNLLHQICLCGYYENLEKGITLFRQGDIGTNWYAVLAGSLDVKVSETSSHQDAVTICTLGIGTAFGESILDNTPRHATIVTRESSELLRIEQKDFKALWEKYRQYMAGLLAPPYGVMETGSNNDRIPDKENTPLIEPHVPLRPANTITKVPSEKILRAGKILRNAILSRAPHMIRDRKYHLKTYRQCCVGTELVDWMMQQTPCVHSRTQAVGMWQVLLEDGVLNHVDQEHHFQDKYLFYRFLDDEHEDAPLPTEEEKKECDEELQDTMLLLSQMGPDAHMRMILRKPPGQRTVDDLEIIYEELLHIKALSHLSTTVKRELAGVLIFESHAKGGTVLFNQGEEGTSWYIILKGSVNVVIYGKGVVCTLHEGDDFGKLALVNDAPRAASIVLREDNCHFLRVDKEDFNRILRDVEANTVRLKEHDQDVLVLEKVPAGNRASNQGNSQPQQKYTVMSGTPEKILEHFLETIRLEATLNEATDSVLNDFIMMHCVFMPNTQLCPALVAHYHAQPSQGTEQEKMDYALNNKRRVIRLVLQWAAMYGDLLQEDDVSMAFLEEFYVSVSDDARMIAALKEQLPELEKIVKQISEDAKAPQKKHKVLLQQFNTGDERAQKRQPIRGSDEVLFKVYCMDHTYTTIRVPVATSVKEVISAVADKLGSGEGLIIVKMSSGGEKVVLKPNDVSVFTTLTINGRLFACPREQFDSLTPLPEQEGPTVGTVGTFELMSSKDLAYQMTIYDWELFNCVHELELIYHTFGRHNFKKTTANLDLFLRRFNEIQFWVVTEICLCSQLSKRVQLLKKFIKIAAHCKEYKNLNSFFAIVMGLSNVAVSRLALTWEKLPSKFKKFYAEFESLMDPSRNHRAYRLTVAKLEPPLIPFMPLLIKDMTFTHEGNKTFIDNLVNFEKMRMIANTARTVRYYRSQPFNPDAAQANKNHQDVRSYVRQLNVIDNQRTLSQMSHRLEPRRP
The target is the same in experiment [10]. Kind of experiment: Confirmatory qHTS for antagonist of cAMP-regulated guanine nucleotide exchange factor 4 (EPAC2) (AID 1645885). Further: potency means the concentration at half of the fitted maximal effect; nearly all actives have a fitted effect of over 25% in size.
The next experiment addresses Papain (Carica papaya) (UniProt P00784). The experiment can be described thus: Primary qHTS assay for inhibitors of the protease papain (AID 1645873).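 Further: papain turnover of Z-FR-AMC read as the AMC fluorescence gain over 10 min; series mostly up to about 50 µM.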

Values joined by “and” are separate entries in the source; they are usually repeats but may differ in a detail not shown here. Equal entries are not always repeated. Inconclusive results are not listed. Active and inactive are the calls of the source. Unless noted, the call rests on the fitted dose curve; in most records, active means well fitted curve in the direction sought with a large enough effect; inconclusive means small, poorly fitted or top-dose-only effect, or another doubt; inactive means no such curve, though single readings can be large; an effect the other way counts as inactive or inconclusive.

Sequence of Rap guanine nucleotide exchange factor 3 (Homo sapiens) (O95398 whole entry, looked up): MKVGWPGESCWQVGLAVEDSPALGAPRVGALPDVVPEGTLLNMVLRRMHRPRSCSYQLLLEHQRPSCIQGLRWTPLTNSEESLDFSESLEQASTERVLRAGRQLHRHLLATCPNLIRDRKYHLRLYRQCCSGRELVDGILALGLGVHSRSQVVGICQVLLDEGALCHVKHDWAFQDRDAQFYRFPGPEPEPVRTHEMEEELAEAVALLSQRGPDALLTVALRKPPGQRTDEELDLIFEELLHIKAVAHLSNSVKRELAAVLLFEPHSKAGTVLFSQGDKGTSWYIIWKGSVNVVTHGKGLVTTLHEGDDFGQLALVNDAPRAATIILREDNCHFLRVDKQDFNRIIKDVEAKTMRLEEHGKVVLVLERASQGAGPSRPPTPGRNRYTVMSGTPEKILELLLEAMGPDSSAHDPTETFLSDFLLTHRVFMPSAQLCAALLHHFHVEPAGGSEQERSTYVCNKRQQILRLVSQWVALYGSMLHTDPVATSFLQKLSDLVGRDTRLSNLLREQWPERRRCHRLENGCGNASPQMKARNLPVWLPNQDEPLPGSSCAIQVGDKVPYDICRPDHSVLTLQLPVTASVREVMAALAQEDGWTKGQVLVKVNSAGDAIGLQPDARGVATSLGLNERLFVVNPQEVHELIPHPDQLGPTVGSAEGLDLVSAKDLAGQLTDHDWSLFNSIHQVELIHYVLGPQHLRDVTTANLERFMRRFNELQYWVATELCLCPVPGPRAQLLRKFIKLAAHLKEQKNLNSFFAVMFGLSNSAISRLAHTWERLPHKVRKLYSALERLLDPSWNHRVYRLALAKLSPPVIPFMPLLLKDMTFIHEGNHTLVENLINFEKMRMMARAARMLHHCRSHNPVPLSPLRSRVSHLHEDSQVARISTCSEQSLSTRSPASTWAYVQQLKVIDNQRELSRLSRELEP
Sequence of Papain (Carica papaya) (P00784 whole entry, looked up): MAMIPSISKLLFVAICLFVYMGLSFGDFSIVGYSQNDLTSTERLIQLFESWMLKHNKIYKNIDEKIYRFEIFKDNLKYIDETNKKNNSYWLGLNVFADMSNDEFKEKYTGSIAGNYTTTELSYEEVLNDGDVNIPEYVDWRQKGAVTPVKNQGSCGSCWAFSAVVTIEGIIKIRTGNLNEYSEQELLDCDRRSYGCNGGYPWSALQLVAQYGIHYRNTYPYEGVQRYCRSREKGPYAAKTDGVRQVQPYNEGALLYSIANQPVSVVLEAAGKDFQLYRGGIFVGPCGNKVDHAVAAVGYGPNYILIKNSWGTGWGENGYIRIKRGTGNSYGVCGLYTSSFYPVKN

`OCCOCCN1CCN(C2=Nc3ccccc3Sc3ccccc32)CC1`: the Potency entry in [1], in experiment [2], in experiment [3], in experiment [4] and in [5] was “inactive” throughout.
Regarding `CC(C)(C)NC[C@H](O)COc1cccc2c1CCCC2=O`, the Potency result in [1], in experiment [3], in experiment [4] and in [5] was “inactive” throughout.
In the case of `O=S(=O)(O)c1ccc(O)cc1`, the Potency result in experiment [1], in experiment [2], in experiment [3], in experiment [4] and in [5] was “inactive” each time.
As for `CCN(CC)CCNc1ccc(CO)c2sc3ccccc3c(=O)c12`, the Potency result in experiment [1] and in [3] was “inactive” each time. Also, the Potency in experiment [2] was 4.36 µM (active); in [4], 2.66 µM (active); in [5], 1.33 µM (active). For the same compound, the outcome in [6] was inactive.
As to `CCCCC(CC)COC(=O)c1ccc(N(C)C)cc1` (stereo not given), the Potency result in [1], in experiment [4] and in experiment [5] was “inactive” throughout. The Potency in experiment [3] is 13.8 µM (active) and 13.5 µM (active).
In the case of `CCOC(=O)C(C#N)=C(c1ccccc1)c1ccccc1`, the Potency result in experiment [1], in experiment [2], in [4], in experiment [5] and in [7] was “inactive” in each case. For the same compound, the results for the Potency in experiment [3] and in experiment [10] were 2.45 µM (active) and 49.4 µM (active), respectively. In addition, the outcome in experiment [8] and in experiment [9] was inactive.
With `Clc1cccc(C(c2ccc3nc[nH]c3c2)n2ccnc2)c1` (stereo not given), the Potency result in experiment [1], in experiment [4] and in [5] was “inactive” in each case. For the same compound, the Potency in [2] is 15.5 µM (active); in experiment [3] it was 7.76 µM (active).
As for `N/C(=N\N=C\c1ccc(Cl)cc1)N/N=C/c1ccc(Cl)cc1`, the Potency result in [1], in experiment [4] and in experiment [5] was “inactive” in each case. The Potency in experiment [2] is 15.5 µM (active); in experiment [3], 13.8 µM (active).
Regarding `CN=C(N)NCCC[C@H](N)C(=O)O`, the Potency entry in experiment [1] is “inactive”. For the same compound, the result in the experiment with Papain (Carica papaya) was inactive.
Take `CC(C)NCC(O)c1ccc2ccccc2c1` (stereo not given): the Potency result in experiment [1], in experiment [3], in [4] and in experiment [5] was “inactive” in each case. The Potency in experiment [2] was 3.47 µM (active).
With `Cc1cc(NS(=O)(=O)c2ccc(N)cc2)nc(C)n1`, the Potency entry in experiment [1], in experiment [2], in experiment [3], in [4] and in experiment [5] was “inactive” each time.
